Test results from PubChem BioAssay (NCATS).
Inconclusive results are not listed. The source made the active and inactive calls. The call rests on the fitted dose curve; in most records, active means well fitted inhibition curve with a large enough effect; inconclusive means small, poorly fitted or top-dose-only effect; inactive means flat fitted curve, though single readings scatter.

What was measured:
Experiment in all cases: Cytotoxic Profiling of Annotated Libraries Using Quantitative High-Throughput Screening (AID 1296008); further: nearly all actives have a fitted effect of over 60% in size
Details in all cases: Five cell lines viability, CellTiter-Glo ATP luminescence, 48-72 h; max response: hits give low values
[1] = tested on: CRL-7250
Method in brief: (§1)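 Compounds were pin-transferred onto cells and incubated 48 or 72 hr at 37 degree Celsius, 95% humidity. CellTiter-Glo was added, plates sat 10 min at room temperature, then ATP-coupled luminescence was imaged as the viability read-out.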

[2] = tested on: HEK293
Method in brief: as §1

[3] = tested on: HaCat
Method in brief: as §1

[4] = tested on: KB-3-1
Method in brief: as §1

[5] = tested on: NIH3T3
Method in brief: as §1

Measured: max response
On the % scale 0 is the no-effect control and ±100 the full control effect.

C/C=C/C=C/C(O)=C1/C(=O)[C@]2(C)C3/C(=C(O)/C=C/C=C/C)C(=O)C4(C)C1[C@]1(C)O[C@@]4(O)[C@@]3(C)O[C@@]12O
inactive: [1] | [2] 2.27% | [3] | [4] 0.929% | [5]

CC(=O)OC/C(=C/C(=O)O)CC[C@@H]1C(C)=CC(=O)[C@@H]2C(C)(C)CCC[C@@]12C
inactive: [1] | [2] -0.879% | [3] | [4] -6.11% | [5]

Cc1ccccc1N1CCN(S(=O)(=O)C[C@]23CC[C@H](C[C@@H]2NC(=O)[C@@H](N)CCS(C)(=O)=O)C3(C)C)CC1
inactive: [1] 1.21% | [2] 4.97% | [3] 0.627% | [4] 5.94% | [5]

CC1CC(=O)[C@]2(O)C(C(=O)OCCc3ccc(O)cc3)=CO[C@@H](O[C@@H]3O[C@H](CO)[C@@H](O)[C@H](O)[C@H]3O)[C@H]12 (stereo not given in full)
inactive: [1] -11.7% | [2] -6.36% | [3] | [4] | [5] -59.3%

CC1(C)CCC2(C(=O)O)CCC3(C)C(=CCC4C5(C)CCC(O)C(C)(CO)C5C(O)CC43C)C2C1 (stereo not given)
inactive: [1] -7.98% | [2] 4.6% | [3] | [4] 4.19% | [5]

COC(=O)Cn1nc(-c2cccc(OC)c2)c2ccccc21
inactive: [1] 4.76% | [2] -5.92% | [3] | [4] 1.13% | [5] 2.46%

COc1ccc(C(=O)NCc2cc(C(C)C)no2)cc1OC1CCN(C)CC1
inactive: [1] -1.84% | [2] -4.29% | [3] 4.96% | [4] -1.9% | [5]

COc1ccc(/C=C/C(=O)O[C@@H]2[C@@H](OC(C)=O)[C@@H](OC(C)=O)[C@H](O[C@H]3[C@@H]4C=CO[C@@H](O[C@@H]5O[C@H](CO)[C@@H](O)[C@H](O)[C@H]5O)[C@@H]4[C@@]4(CO)O[C@@H]34)O[C@H]2C)cc1
inactive: [1] | [2] -1.95% | [3] 0.723% | [4] 2.76% | [5]

CC1(C)CC[C@]2(C(=O)OC3OC(CO)C(O)C(O)C3O)CC[C@]3(C)C(=CCC4[C@@]5(C)C[C@@H](O)[C@H](OC6OC(C(=O)O)C(O)C(O)C6O)C(C)(C)C5CC[C@]43C)[C@@H]2C1 (stereo not given in full)
inactive: [1] 2.21% | [2] 3.34% | [3] | [4] 7.37% | [5] -4.63%
